Reference: ChEMBL document CHEMBL3988442, “University of Dundee, Small-Polar-MMV Screening Library” (2021)
The whole screen tested about 48,000 compounds, of which about 13,000 (27%) showed an effect of 50% or more. The list shows a part of the results.

What follows are molecules tested on Wolbachia pipientis (assay: Anti-Wolbachia Cell-Based Screen). Conditions: 5 µM.
Type: functional
Parameters: scale not given: in the data most compounds retested in dose-response had high values

| Compound | Percent Effect [%] |
| --- | --- |
| CCC1=N[C@@]2(CC[C@@H]3CN(C(=O)Nc4ccc(F)cc4)C[C@@H]32)C(=O)N1 | -8.843 |
| CS(=O)(=O)N1C[C@@H]2OCC(=O)N(CC3CC3)[C@@H]2C1 | -6.528 |
| NC(=O)[C@@H]1Cc2ccccc2CN1S(=O)(=O)N1CCCCC1 | 78.36 |
| Cn1cnnc1SCc1cc2c(cc1Cl)OCO2 | 116.9 |
| OCCn1nnnc1Cc1ccc(Br)cc1 | -3.897 |
| CCC(CNC(=O)c1cc(CC(C)C)nn1C)N(C)CC (centres undefined) | -16.5 |
| CN(CC(N)=O)S(=O)(=O)c1ccc(F)cc1F | -1.274 |
| Cn1ccnc1CN1CCC2(CC1)CC(NC(=O)c1ccccn1)CO2.O=C(O)C(F)(F)F (centres undefined) | -5.802 |
| Cc1cccc(CN2CCC3(CCCN(C(=O)NC4CC4)C3)C2=O)n1.O=C(O)C(F)(F)F (centres undefined) | 34.29 |
| CN1CCN(c2cnn(CCn3cccn3)c(=O)c2)CC1 | 1.729 |
| c1ccc(-c2ncc(CNC3CCc4ncnn4C3)cn2)cc1 (centres undefined) | 5.444 |
| O=C1CCCN1Cc1ncn2c1CN(C(=O)NC1CCCC1)CCC2 | 86.82 |
| COCCC1(C(=O)O)CCCN(c2cc(C)c3ccccc3n2)C1 (centres undefined) | -9.375 |
| O=C(Cc1csc(-c2ccccc2)n1)N[C@@H](C(=O)O)c1ccccc1 | 112.5 |
| CCOC(=O)c1ccc(Nc2ccc(OC)c(N3CCCC3=O)c2)nc1 | -0.2575 |
| Cc1occc1C(=O)N1CCCN(Cc2cnn(C(C)C)c2)CC1 | -5.086 |
| COCc1noc(-c2ccc(N3CCCCC3CO)nc2)n1 (centres undefined) | -1.816 |
| CNC(=O)[C@@]12CCC3(CCN(C(=O)COC)CC3)[C@@H]1CN(S(C)(=O)=O)C2 | 102.3 |
| Cn1c(=O)oc2cc(Nc3nccnc3C#N)ccc21 | -0.7115 |
| OCCN1CCN(CC(O)c2cc(Cl)ccc2Cl)CC1 (centres undefined) | -2.66 |
| O=C(NCc1ccccn1)[C@@]12CCO[C@@H]1CCN(c1ncccn1)C2 | 99.07 |
| Cc1cccc(NC(=O)c2ccc(OCc3nnnn3C)cc2)n1 | 107.3 |
| CC(C)(C)C(Cn1ccnc1)NC(=O)NCc1ccco1 (centres undefined) | 10.62 |
| CCN1CCCCC1C(=O)N1CCN(C(=O)OC)CC1 (centres undefined) | 100.7 |
| CN(CC(=O)NCC(O)c1cccc(F)c1)C(=O)OC(C)(C)C (centres undefined) | 1.189 |

| Compound | Percent Effect [%] |
| --- | --- |
| COc1ccc(C(=O)N2CCC(Nc3ccc(C)nn3)CC2)c(F)c1 | -2.664 |
| CC(C)[C@H]1CN(C(=O)CC2CCC2)C[C@@H]1N(C)C | 88.21 |
| NC(=O)CN1CCC(NC2CSCCc3ccccc32)CC1 (centres undefined) | -6.664 |
| Cc1nn(C)c(Cl)c1C1CCCN1C(=O)c1csnn1 (centres undefined) | 106 |
| COc1ccc(C(C)N2CCC(C(=O)NC3CC3)CC2)cc1Cl (centres undefined) | 5.354 |
| O=C(COC1CCCCC1)N1CCN(C(=O)Cc2ccccn2)CC1 | -7.801 |
| O=C(Cc1ccc(O)c(F)c1)N1CCC2(CCNCC2)CC1 | 3.875 |
| CC(O)(CN1CCN(CCO)CC1)c1cccc(C(F)(F)F)c1 (centres undefined) | 117 |
| N#CCCCN1CCCC1Cc1ccccc1 (centres undefined) | -5.887 |
| Cc1ccccc1C(CNC(=O)CSc1nnc(N)s1)N(C)C (centres undefined) | -0.498 |
| CCC(O)CN1CCN(C(=O)c2sccc2C2CC2)CC1 (centres undefined) | 131.2 |
| Cc1ccc(OCCC(=O)N(C)CCC#N)cc1C | -4.451 |
| O=C(O)C(F)(F)F.O=C([C@@H]1COC[C@H]2CN(C3CCOCC3)C[C@H]21)N1CCCO1 | 1.407 |
| COCC1CC2(CCN(Cc3cnn(C)c3)CC2)CN1c1ncccn1.O=C(O)C(F)(F)F.O=C(O)C(F)(F)F (centres undefined) | -8.289 |
| O=C(C1CCC1)N1C(CN2CCOCC2)[C@]2(O)CC[C@H]1CC2 (some centres undefined) | 92.68 |
| CCO[C@H]1CN(C)C[C@@H]1NC(=O)c1c[nH]nc1C1CCCCC1 | -8.959 |
| COCCc1noc(CN2C(=O)OC[C@@H]2C(C)C)n1 | -4.227 |
| CC(=O)c1ccc(Cl)c(Cl)c1OCC(=O)NCC(F)(F)F | -11.44 |
| Cc1cnn(C2CCCN(C(=O)CCCOc3cccc(F)c3)C2)c1 (centres undefined) | 4.981 |
| COc1cc(N2CCn3cc(CNc4ccccn4)nc3C2)ncn1 | 0.6158 |
| CCc1[nH]ncc1C(=O)N1CCN(c2nccc(OC)n2)CC1 | -7.097 |
| Cc1cc(C2CCCN(CCc3ccc4c(c3)CCO4)C2)n[nH]1 (centres undefined) | 104 |
| Cc1nc(C)c(CNCC2CCCn3ccnc32)s1 (centres undefined) | -11.09 |
| CC1(C)OCC2(CO1)CN(C(=O)c1cccc3ccccc13)C2 | -8.289 |
